# Compounds with a hit are over-represented: about 32% of the library has one in this group of screens.
# CYP2C19 inh = inhibitors of human CYP2C19 | inhibition, % at 5 µM | 21% of 96,000 active | P33261 | CYP2C19 Supersomes, luciferin-H EGE luminescence, 30 min;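 active = CYP2C19 inhibition above a set limit at 5 µM in the primary screen, cut at about 50% in these data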;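 note: plate controls were negative control wells for no effect and 2.5 mM tranylcypromine positive control for full effect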
# Target sequence (P33261 whole entry, looked up): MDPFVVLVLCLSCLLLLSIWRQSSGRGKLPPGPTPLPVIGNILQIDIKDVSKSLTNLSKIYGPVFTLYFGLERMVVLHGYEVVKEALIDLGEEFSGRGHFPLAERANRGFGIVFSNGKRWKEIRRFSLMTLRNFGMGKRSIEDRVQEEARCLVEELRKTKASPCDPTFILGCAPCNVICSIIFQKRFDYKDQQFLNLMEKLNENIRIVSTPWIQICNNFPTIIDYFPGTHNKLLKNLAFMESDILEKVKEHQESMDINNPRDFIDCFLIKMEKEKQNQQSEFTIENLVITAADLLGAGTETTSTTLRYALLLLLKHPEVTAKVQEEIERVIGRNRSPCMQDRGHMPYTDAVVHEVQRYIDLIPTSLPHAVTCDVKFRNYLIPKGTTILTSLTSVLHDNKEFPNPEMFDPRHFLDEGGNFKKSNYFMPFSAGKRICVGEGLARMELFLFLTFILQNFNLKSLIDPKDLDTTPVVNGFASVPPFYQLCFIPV
# PostGolgi yeast = growth inhibition of a yeast mutant, post-Golgi transport screen; inhibition, % at 10 µM; post-Golgi transport phenotypic cell assay; 0.9% of 98,000 active; AID 739;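 note: yeast cells grown in 1536-well plates; yeast grown about 18 h at 30C before absorbance read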
# CYP2C19 activ = increases human CYP2C19 enzyme activity | P33261 | recombinant CYP2C19, luciferin-H EGE luminescence; stronger effect = higher value; 0 = fully inhibited enzyme, 1 = untreated enzyme | activation factor at 5 µM | 96,000 tested, under 10 active | AID 1025;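 active = activation factor of at least 2 at 5 µM in the primary screen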;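 note: 0 = wells with 2.5 mM tranylcypromine and 1 = vehicle-only wells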
# CYP2C9 act = activators of human CYP2C9; activation factor at 5 µM; recombinant CYP2C9, luciferin-H conversion, luminescence; stronger effect = higher value; factor 1 = untreated enzyme, 0 = blocked; 1.4% of 96,000 active; P11712;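 active = activation factor of 2 or more for CYP2C9 at a 5 µM dose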;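 note: 0 = sulfaphenazole-blocked wells and 1 = vehicle-only wells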
# PostGolgi ctrl = inhibits growth of the yeast control strain | efflux-deficient yeast background strain, growth absorbance A615, 16 h | inhibition, % at 10 µM | 5% of 98,000 active | AID 738
# CYP2C9 inhib = blocks human cytochrome P450 2C9. inhibition, % at 5 µM. 20% of 96,000 active. CYP2C9 Supersomes, luciferin-H conversion, luminescence;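 active = blocking of liver enzyme CYP2C9 beyond about 50% at 5 µM, limit read from the data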
# * = called active by the depositor; x = no result given. Cut-off read from the data, not from the text of the source, unless noted: active = inhibition above about 30%; inactive = the rest.
SMILES,CYP2C19 inh,PostGolgi yeast,CYP2C19 activ,CYP2C9 act,PostGolgi ctrl,CYP2C9 inhib
COc1ccc(/C=C/C(=O)c2sc(-c3ccc(Cl)cc3)nc2C)cc1,7,-4,0.9,0.6,2,45
COc1ccc(Cn2nnnc2CN(Cc2cc3cccc(C)c3[nH]c2=O)C2CCCC2)cc1,47,-4,0.5,0.4,-4,61*
CCOC(=O)C1CCCN(C(=O)CSc2nccn2C)C1 (stereo not given),55*,-4,0.4,0.8,5,15
c1ccc(CN2CCN(c3ncnc4nc[nH]c34)CC2)cc1,37,-2,0.6,1,13,4
COc1ccc(S(=O)(=O)N2CCC(C(=O)Nc3cccc(Cl)c3)CC2)cc1OC,53*,-2,0.5,1.1,-2,-9
Cc1ccc2ccccc2c1COC(=O)c1nonc1N,32,-4,0.7,0.8,74*,24
CCOC(=O)CCNC(=O)Nc1ccc2nc(C)n(Cc3ccc(Cl)cc3)c(=O)c2c1,48,-1,0.5,0.3,-4,71*
COc1ccccc1-c1noc(-c2ccccc2C(=O)N2CCOCC2)n1,21,0,0.8,0.6,19,42
C=CCNC(=O)CN(c1cccc(Br)c1)S(C)(=O)=O,12,-7,0.9,1.3,-1,-28
COc1ccc2[nH]c(=O)c(CN(C(=O)c3ccncc3)C(C)(C)C)cc2c1,-1,0,1,0.8,0,21
CCCCN(CCCNC(=O)CN1C(=O)COc2ccccc21)c1ccccc1,40,-7,0.6,0.5,19,46
O=C(NCc1ccncc1)c1cccc(Cn2cc(Br)cn2)c1,88*,1,0.1,0.1,0,90*
CC1(C)Cc2c(c(N3CCOCC3)nc3snc(Br)c23)CO1,10,-13,0.9,0.3,16,67*
COc1ccccc1CC(=O)N1CCN(c2ccccn2)CC1,58*,28,0.4,1.3,-3,-27
O=c1nc2ccccc2c(NS(=O)(=O)c2ccccc2)n1-c1ccccc1,-14,-2,1.1,1.1,-3,-6
C=CCn1c(SCC(=O)Nc2cc(C)c(Cl)cc2OC)nnc1-c1ccco1,27,12,0.7,0.8,24,21
CC(CC1C(C#N)=C(N)SC(N)=C1C#N)c1ccccc1 (stereo not given),92*,1,0.1,0,3,98*
COc1ccccc1NC(=O)c1sc2ncn(Cc3ccccc3C)c(=O)c2c1C,34,9,0.7,1.5,2,-50
O=C(Cc1cccs1)N1CCN(c2ccccn2)CC1,52*,3,0.5,0.7,6,29
Cc1ccc2c(c1)-c1c(ssc1=S)C(C)(C)N2C(=O)CSc1nncn1C,76*,10,0.2,0.6,6,43
COc1ccc(C(=O)Nc2ccc3oc(Cc4ccc(Cl)cc4)nc3c2)cc1OC,10,1,0.9,0.8,-2,21
COC(=O)c1cccc(N(C(=O)c2cnccn2)C(C(=O)NC2CCCCC2)c2cn(C)nc2C)c1 (stereo not given),3,4,1,1.1,-2,-8
Cc1cc(=O)[nH]c(SCC(=O)Nc2ccc(Cl)cn2)n1,46,-2,0.5,0.8,-1,17
Cc1ccc(S(=O)(=O)CCC(=O)OCC(=O)N2CC(=O)Nc3ccccc32)cc1,22,-5,0.8,0.9,-3,10
CN1CCN(c2ccc([N+](=O)[O-])cc2NC(=O)c2ccccc2)CC1,-19,-8,1.2,1.1,0,-9
SMILES,CYP2C19 inh,PostGolgi yeast,CYP2C19 activ,CYP2C9 act,PostGolgi ctrl,CYP2C9 inhib
CCc1ccc(C2CC(=O)N3CN(c4ccccc4)CSC3=C2C#N)cc1 (stereo not given),22,-3,0.8,0.5,11,53*
COc1cccc(C(=O)N(Cc2nc(-c3cccc(C)c3)no2)C(C)C)c1OC,74*,-6,0.3,0.2,14,82*
N#Cc1cccc(C(c2nnnn2CCc2ccccc2)N2CCN(C3CCCCC3)CC2)c1 (stereo not given),8,13,0.9,1,7,-5
CCOC(=O)N1CCC(c2cc(=O)n3[nH]cc(C(=O)OC)c3n2)CC1,-10,-7,1.1,0.4,4,62*
CCN(CC)S(=O)(=O)c1ccc2c(c1)nc(SCC(=O)N1CCCCCC1)n2-c1ccc(OC)cc1,14,-3,0.9,0.2,15,81*
COc1ccc(N=c2sc3ccccc3n2C)cc1,51*,-8,0.5,0.7,12,29
CCOC(=O)c1nnn(-c2nonc2N)c1-c1ccc(OC)cc1,98*,-9,0,0.2,7,80*
CNc1oc(-c2ccc(C)cc2)nc1P(=O)(c1ccccc1)c1ccccc1,25,6,0.8,0.2,26,81*
CC(C)NC1CS(=O)(=O)CC1O (stereo not given),-5,4,1,1.1,6,-5
O=C(N/C=C/c1ccc(Cl)cc1)NCc1ccc(Cl)cc1,42,13,0.6,0.8,13,21
O=C(CCN1C(=O)C2C3C=CC(C3)C2C1=O)Nc1ccccn1 (stereo not given),-8,-9,1.1,1.3,9,-26
O=C(NC1CCCCC1)C(c1ccc2ncccc2c1)N(Cc1ccc(F)cc1)C(=O)c1cccs1 (stereo not given),66*,-9,0.3,0.2,-5,84*
COc1cc2c(=O)n(Cc3ccccc3)c(=O)n(CC(=O)NCCc3ccccc3)c2cc1OC,-10,2,1.1,0.8,6,15
COc1cc2c(cc1OC)C1=NC(=O)CN1C(SCc1ccc(C)cc1)=N2,-4,9,1,1,10,0
O=C(c1c(F)cccc1F)N(Cc1ccccn1)C1CCCC1,10,-3,0.9,0.9,-11,12
Cc1ccc(-c2nnc(CSc3nnc(COc4ccccc4)n3-c3ccc(C)cc3)o2)cc1,36,6,0.6,0.3,34*,71*
C=CCN(c1ccccc1)S(=O)(=O)c1ccc2c(c1)oc(=O)n2C,87*,-1,0.1,0.8,29,22
COCCNS(=O)(=O)c1cccn1-c1ncc(C(F)(F)F)cc1Cl,-9,-5,1.1,1.1,-9,-7
COc1ccccc1-n1c(SCC(=O)N2CCc3ccccc32)nc2c(c1=O)SCC2,-5,9,1.1,0.8,6,20
Cn1cccc1CNC(=O)Nc1ccc(Cl)cc1,59*,14,0.4,0.8,38*,23
C=CCc1cccc2cc(C(=O)OCC(=O)c3ccccc3)c(=O)oc12,-13,-3,1.1,2.9*,7,-187
CCCCOC(=O)CCc1nc2ccccc2[nH]1,50*,-7,0.5,1.1,-1,-6
CCN(CC)C(=O)CSc1nc2ncc(Cl)cc2[nH]1,52*,-5,0.5,0.6,2,42
O=C(CCn1cnc2ccccc2c1=O)Nc1ccc(S(=O)(=O)N2CCCC2)cc1,5,2,0.9,0.6,10,41
O=C(O)c1cccc(COCC(F)(F)C(F)F)c1,-13,-4,1.1,1,1,-3
